About 83,000 compounds went through this panel and 20% of them were active in at least one assay; those are over-represented in the sample as a whole.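 Cells were grown in 96-well plates and exposed to the test compound at a single concentration for 48 hours; results are reported as percent growth, with values below 10 considered active.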 Calls of active or inactive are those of the source.
Experiments:
Experiment in all cases: NCI-60 one-dose screen, 48 h (100 = growth as untreated, 0 = no growth, -100 = all killed)
Details in all cases: 10 µM unless noted
[1] = test system: DU-145 prostate
[2] = test system: K-562 leukemia
[3] = test system: MALME-3M melanoma
[4] = test system: MDA-MB-231 breast
[5] = test system: RXF 393 renal
[6] = test system: SF-268 CNS
[7] = test system: SF-295 CNS
[8] = test system: SF-539 CNS
[9] = test system: UACC-257 melanoma
[10] = test system: M14 melanoma

Measured: growth

Nc1ncccc1O
inactive: [1] 22.8% | [2] 67.6% | [3] 131% | [4] 117% | [5] 76.1% | [6] 96% | [7] 82.4% | [8] 106% | [9] 91.3% | [10] 102%

COc1ccc2c(c1)c(-c1nc(-c3ccc4ccccc4c3)cs1)cn2C
inactive: [1] 103% | [2] 67.7% | [3] 149% | [4] 80.2% | [5] 69.1% | [6] 100% | [7] 104% | [8] 89% | [9] 94% | [10] 96.9%

COc1ccc(Oc2ccc(/C=C/C(=O)c3cc4ccccc4oc3=O)cc2)cc1
inactive: [1] 101% | [2] 78.7% | [3] 94.2% | [4] 76% | [5] 100% | [6] 80.9% | [7] 104% | [8] 92.5% | [9] 93.3% | [10] 90.5%

COC12C=C/C(=C(/C(=O)OCc3cncnc3)C(=O)CCCCCCCCC3(OC)C=C/C(=C(/C(=O)OCc4cncnc4)C(=O)CCCCCCCC1)O3)O2
active: [1] -42.7% | [2] -16.8% | [3] -70.8% | [4] 5.88% | [5] -74.2% | [6] -10.6% | [7] -13.8% | [8] -27% | [9] -12.7% | [10] -12.3%

CC(C)NS(=O)(=O)/N=C1\NC(=O)NC1=C(Cl)Cl
inactive: [1] 104% | [2] 91.3% | [3] 99.9% | [4] 116% | [5] 112% | [6] 91.3% | [7] 103% | [8] 96% | [9] 76.8% | [10] 97.2%

C=C(c1ccc(C(=O)O)c(F)c1)c1cc2c(cc1C)C(C)(C)CCC2(C)C
inactive: [1] 108% | [2] 71.9% | [3] 63.6% | [4] 85.7% | [5] 90.9% | [6] 77.9% | [7] 72.8% | [8] 81.1% | [9] 95.8% | [10] 89.4%

COc1ccc(Cl)cc1Nc1nc(C(F)(F)F)ccc1C(=O)N/N=C/c1ccc([N+](=O)[O-])cc1
active: [2] 2.07% | [4] -14.9% | [7] -52% | [9] -3.41%
inactive: [1] 12.8% | [3] 11.5% | [5] 13% | [6] 15.3% | [8] 10.8% | [10] 36.2%

O=C(Nc1nc(Cl)nc(Nc2ccc(N3CCOCC3=O)cc2)n1)c1ccc(Cl)s1
inactive: [1] 104% | [2] 64.2% | [3] 88.3% | [4] 88.3% | [5] 91.3% | [6] 95.9% | [7] 92.7% | [8] 104% | [9] 72.2% | [10] 90.4%

CCCCO[C@@H]1C=C2[C@H]3CC(C)(C)C(=O)C[C@]3(C(=O)O[C@@H]3O[C@H](CO[C@@H]4O[C@H](CO)[C@@H](OC5OC(C)C(O)C(O)C5O)[C@H](O)[C@H]4O)[C@@H](O)[C@H](O)[C@H]3O)CC[C@@]2(C)[C@]2(C)CC[C@H]3C(C)(C)C(=O)CC[C@]3(C)[C@@H]12 (stereo not given in full)
inactive: [1] 97.9% | [2] 90.5% | [3] 34.2% | [4] 73.2% | [5] 63.2% | [6] 47.2% | [7] 92.8% | [8] 60.1% | [9] 49.1% | [10] 40.5%

CCOc1ncc([N+](=O)[O-])c(OCC)n1
inactive: [1] 123% | [2] 103% | [3] 129% | [4] 97.1% | [5] 122% | [6] 118% | [7] 116% | [8] 102% | [9] 102% | [10] 112%

Cc1oc(-c2ccc(Cl)cc2)nc1C1=NN(C(=O)c2ccncc2)C(c2ccccc2)C1 (stereo not given)
inactive: [1] 101% | [2] 85.9% | [3] 101% | [4] 76.7% | [5] 82.3% | [6] 89.2% | [7] 89.4% | [8] 95.6% | [9] 103% | [10] 99.2%

Reference: PubChem BioAssay (NCI)
